Test results taken from PubChem BioAssay (Tox21).
“And” between values parts separate entries of the source, which are not always exact repeats. Equal entries are not always repeated. More than one record can exist for a structure, and the calls need not agree. The source made the active and inactive calls. A call without a number means that no potency is given here. Unless noted, the call rests on the fitted dose curve.
Potency means the concentration at half of the fitted maximal effect.

Tested on: thyroid hormone receptor (rat, GH3 cells)
Test: qHTS assay to identify small molecule agonists of the thyroid receptor (TR) signaling pathway (AID 743066)
Details: GH3.TRE-Luc cells, TR agonist luciferase, 24 h; series mostly up to 83.9 µM; activation: at the top concentration
In the case of `CCNc1nc(Cl)nc(NCC)n1`, the Potency is reported as “inactive”. For `CCCCn1cc[n+](C)c1`, the Potency was “inactive”. In the case of `CCCCCCCCCCCCCC[P+](CCCCCC)(CCCCCC)CCCCCC`, the Potency is reported as “inactive”. With `O=C(O)C(Cl)(Cl)Cl` the Potency was “inactive”. In the case of `Nc1ccc(-c2ccc(N)cc2)cc1`, the Potency is reported as “inactive”. For `CC(=O)[O][Hg][c]1ccccc1`, the “activation” value was -8.92% (inactive). For `CCOP(=S)(OCC)Oc1ccc2c(C)c(Cl)c(=O)oc2c1`, the Potency was “inactive”. With `C1CCC(NC2CCCCC2)CC1` the Potency was “inactive”. For `O=C(O)CC(O)(CC(=O)O)C(=O)O`, the Potency was “inactive”. For `Cc1cc(Cl)ccc1N`, the Potency was “inactive”. For `C[C@]12CCC(=O)C=C1CC[C@@H]1[C@@H]2CC[C@]2(C)C(=O)CC[C@@H]12`, the Potency was “inactive”. For `OCCOc1ccccc1`, the Potency was “inactive”. In the case of `COc1ccc(N)cc1`, the Potency is reported as “inactive”. With `O=C(O)c1nc(Cl)ccc1Cl` the Potency was “inactive”. In the case of `CCCC[n+]1cccc(C)c1`, the Potency is reported as “inactive”. With `CCCC[N+]1(C)CCCC1` the Potency was “inactive”. With `COc1ccccc1N` the Potency was “inactive”. With `O=[N+]([O-])c1ccccc1O` the Potency was “inactive”. With `CCCC[n+]1ccccc1` the Potency was “inactive”. With `CCCCn1cc[n+](C)c1C` the Potency was “inactive”. For `Cc1cc(Cl)ccc1OCC(=O)O`, the Potency was “inactive”. For `CC(Cl)(Cl)C(=O)O`, the Potency was “inactive”. For `O=C(O)CCl`, the Potency was “inactive”. In the case of `CCCCCC[n+]1ccccc1`, the Potency is reported as “inactive”. In the case of `Nc1ccc(Cl)cc1`, the Potency is reported as “inactive”. In the case of `Cc1cc(-c2ccc(N)c(C)c2)ccc1N`, the Potency is reported as “inactive”. In the case of `O=C(O)C(Cl)Cl`, the Potency is reported as “inactive and 61.1 µM (active)”. For `CCC(=O)C(CC(C)N(C)C)(c1ccccc1)c1ccccc1` (configuration not stated), the Potency was “inactive”. In the case of `Nc1ccc(-c2ccc(N)c(Cl)c2)cc1Cl`, the Potency is reported as “inactive”. With `COP(=O)(OC)OC=C(Cl)Cl` the Potency was “inactive”. With `CCC[N+]1(C)CCCCC1` the Potency was “inactive”.

Target: Estrogen receptor (Homo sapiens) (UniProt P03372)
Sequence (P03372 whole entry, looked up): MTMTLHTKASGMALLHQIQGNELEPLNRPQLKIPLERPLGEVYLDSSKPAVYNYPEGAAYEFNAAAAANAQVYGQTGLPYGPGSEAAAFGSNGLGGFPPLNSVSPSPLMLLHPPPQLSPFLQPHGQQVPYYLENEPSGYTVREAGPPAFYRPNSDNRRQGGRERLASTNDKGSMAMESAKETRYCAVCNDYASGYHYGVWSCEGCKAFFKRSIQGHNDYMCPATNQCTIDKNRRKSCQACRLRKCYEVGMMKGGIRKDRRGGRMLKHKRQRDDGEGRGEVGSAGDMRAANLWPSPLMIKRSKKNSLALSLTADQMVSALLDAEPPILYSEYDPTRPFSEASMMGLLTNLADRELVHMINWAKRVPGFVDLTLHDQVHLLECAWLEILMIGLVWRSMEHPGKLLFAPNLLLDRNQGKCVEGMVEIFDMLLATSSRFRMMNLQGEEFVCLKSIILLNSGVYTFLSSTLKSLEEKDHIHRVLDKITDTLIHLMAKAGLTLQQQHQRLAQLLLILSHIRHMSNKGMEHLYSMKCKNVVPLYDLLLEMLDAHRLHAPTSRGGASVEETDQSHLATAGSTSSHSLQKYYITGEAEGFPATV
Test: qHTS assay to identify small molecule antagonists of the estrogen receptor alpha (ER-alpha) signaling pathway (AID 743069; active means well fitted curve in the direction sought with a large enough effect in the signal ratio in the repeat runs, not every such curve was filed as active; inconclusive means weak or mixed curves, or effect the other way; inactive means no such curve, though single readings can be large or run the other way; the % refers to the signal ratio)
Details: HEK293 ER-alpha-UAS-bla, beta-lactamase ratio, antagonist mode; series mostly up to 69.4 µM; activity, negative = inhibition: at the top concentration
How it was run: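 HEK293 cells stably carrying an ER-alpha-UAS-bla beta-lactamase reporter were pre-cultured overnight in 2% charcoal-stripped FBS medium. Test compounds in DMSO were added together with 17beta-estradiol for 18 hr at 37C. Read-out was fluorescence after 2 hr with LiveBLAzer B/G FRET substrate at room temperature.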
With `CCNc1nc(Cl)nc(NCC)n1` the Potency was “inactive”. With `CCCCCCCCCCCCCC[P+](CCCCCC)(CCCCCC)CCCCCC` the Potency was 982 nM [inconclusive] (active) and 985 nM [inconclusive] (active) and 775 nM [inconclusive] (active). For `Nc1ccc(-c2ccc(N)cc2)cc1`, the Potency was “inactive”. In the case of `CC(=O)[O][Hg][c]1ccccc1`, the Potency is reported as 6.16 µM [inconclusive] (active). In the case of `C1CCC(NC2CCCCC2)CC1`, the Potency is reported as “inactive”. For `OCCOc1ccccc1`, the Potency was “inactive”. In the case of `O=C(O)c1nc(Cl)ccc1Cl`, the Potency is reported as “inactive”. For `Cc1cc(Cl)ccc1OCC(=O)O`, the Potency was “inactive”. With `CC(Cl)(Cl)C(=O)O` the Potency was “inactive”. In the case of `Nc1ccc(Cl)cc1`, the Potency is reported as 9.95 µM [inconclusive] (active). In the case of `Cc1cc(-c2ccc(N)c(C)c2)ccc1N`, the Potency is reported as “inactive”. In the case of `O=C(O)C(Cl)Cl`, the Potency is reported as “inactive”. With `CCC(=O)C(CC(C)N(C)C)(c1ccccc1)c1ccccc1` (configuration not stated) the Potency was “inactive”. For `Nc1ccc(-c2ccc(N)c(Cl)c2)cc1Cl`, the Potency was 27.7 µM [inhibitor] (active). With `COP(=O)(OC)OC=C(Cl)Cl` the Potency was 10.7 µM [inhibitor] (active) and inactive.

Tested on: not listed separately
Test: qHTS assay to identify small molecule antagonists of the estrogen receptor alpha (ER-alpha) signaling pathway - cell viability counter screen (AID 743074); further: nearly all actives have a fitted effect of over 45% in size
Details: ERalpha-bla HEK293 viability, CellTiter-Glo luminescence, 18 h; series mostly up to 69.4 µM; activity, negative = cytotoxicity: at the top concentration
For `CCNc1nc(Cl)nc(NCC)n1`, the Potency was “inactive”. For `CCCCn1cc[n+](C)c1`, the Potency was “inactive”. With `CCCCCCCCCCCCCC[P+](CCCCCC)(CCCCCC)CCCCCC` the Potency was 13.9 µM (active) and 11.1 µM (active). For `O=C(O)C(Cl)(Cl)Cl`, the Potency was “inactive”. For `Nc1ccc(-c2ccc(N)cc2)cc1`, the Potency was “inactive”. For `CC(=O)[O][Hg][c]1ccccc1`, the Potency was 5.35 µM (active) and 2.43 µM (active) and 5.49 µM (active). For `CCOP(=S)(OCC)Oc1ccc2c(C)c(Cl)c(=O)oc2c1`, the Potency was “inactive”. For `C1CCC(NC2CCCCC2)CC1`, the Potency was “inactive”. With `O=C(O)CC(O)(CC(=O)O)C(=O)O` the Potency was “inactive”. For `Cc1cc(Cl)ccc1N`, the Potency was “inactive”. For `C[C@]12CCC(=O)C=C1CC[C@@H]1[C@@H]2CC[C@]2(C)C(=O)CC[C@@H]12`, the Potency was “inactive”. In the case of `OCCOc1ccccc1`, the Potency is reported as “inactive”. In the case of `COc1ccc(N)cc1`, the Potency is reported as “inactive”. With `O=C(O)c1nc(Cl)ccc1Cl` the Potency was “inactive”. For `CCCC[n+]1cccc(C)c1`, the Potency was “inactive”. With `CCCC[N+]1(C)CCCC1` the Potency was “inactive”. With `COc1ccccc1N` the Potency was “inactive”. In the case of `O=[N+]([O-])c1ccccc1O`, the Potency is reported as “inactive”. In the case of `CCCC[n+]1ccccc1`, the Potency is reported as “inactive”. For `CCCCn1cc[n+](C)c1C`, the Potency was “inactive”. For `Cc1cc(Cl)ccc1OCC(=O)O`, the Potency was “inactive”. With `CC(Cl)(Cl)C(=O)O` the Potency was “inactive”. In the case of `O=C(O)CCl`, the Potency is reported as “inactive”. For `CCCCCC[n+]1ccccc1`, the Potency was “inactive”. For `Nc1ccc(Cl)cc1`, the “activity, negative = cytotoxicity” value was -11.1% (inactive). In the case of `Cc1cc(-c2ccc(N)c(C)c2)ccc1N`, the Potency is reported as “inactive”. For `O=C(O)C(Cl)Cl`, the Potency was “inactive”. In the case of `CCC(=O)C(CC(C)N(C)C)(c1ccccc1)c1ccccc1` (configuration not stated), the “activity, negative = cytotoxicity” value is reported as -3.99% (inactive). With `Nc1ccc(-c2ccc(N)c(Cl)c2)cc1Cl` the Potency was “inactive and 17.4 µM (active)”. In the case of `COP(=O)(OC)OC=C(Cl)Cl`, the Potency is reported as “inactive”. In the case of `CCC[N+]1(C)CCCCC1`, the Potency is reported as “inactive”.

Target: Estrogen receptor (Homo sapiens) (UniProt P03372)
Test: qHTS assay to identify small molecule agonists of the estrogen receptor alpha (ER-alpha) signaling pathway (AID 743075)
Details: HEK293 ER-alpha-UAS-bla, beta-lactamase FRET ratio, 18 h; series mostly up to 70.1 µM; activation: at the top concentration
In the case of `CCNc1nc(Cl)nc(NCC)n1`, the Potency is reported as “inactive”. In the case of `Nc1ccc(-c2ccc(N)cc2)cc1`, the Potency is reported as “inactive”. With `CC(=O)[O][Hg][c]1ccccc1` the Potency was 26.8 µM [inconclusive] (active) and 34.4 µM [inconclusive] (active) and 1.1 µM [fluorescent] (active). For `C1CCC(NC2CCCCC2)CC1`, the “activation” value was -1.38% (inactive). In the case of `C[C@]12CCC(=O)C=C1CC[C@@H]1[C@@H]2CC[C@]2(C)C(=O)CC[C@@H]12`, the Potency is reported as 27.1 µM [activator] (active) and inactive. With `OCCOc1ccccc1` the Potency was “inactive”. In the case of `O=C(O)c1nc(Cl)ccc1Cl`, the Potency is reported as “inactive”. In the case of `Cc1cc(Cl)ccc1OCC(=O)O`, the Potency is reported as “inactive”. For `CC(Cl)(Cl)C(=O)O`, the Potency was “inactive”. For `Nc1ccc(Cl)cc1`, the Potency was “inactive”. With `Cc1cc(-c2ccc(N)c(C)c2)ccc1N` the Potency was 19.2 nM [inconclusive] (active) and 48.8 µM [inconclusive] (active) and 61.7 µM [inconclusive] (active). For `O=C(O)C(Cl)Cl`, the Potency was “inactive”. For `CCC(=O)C(CC(C)N(C)C)(c1ccccc1)c1ccccc1` (configuration not stated), the Potency was “inactive”. For `Nc1ccc(-c2ccc(N)c(Cl)c2)cc1Cl`, the Potency was 24.7 µM [inconclusive] (active) and 20.4 µM [inconclusive] (active) and 54.9 µM [inconclusive] (active). In the case of `COP(=O)(OC)OC=C(Cl)Cl`, the Potency is reported as “inactive”.
